# Test results taken from PubChem BioAssay AID1259421 (Broad Institute, 2018).
# Several values for one entry are separate records, joined by “and”; a condition that tells them apart may be missing. Identical values can stand only once. The whole screen tested about 6,400 compounds, of which about 610 (9.5%) were called active. No stated cut-off is given here; in the data, active means activity change below about -70%; inconclusive means no clear call, values can overlap the other calls; inactive means above that. What follows is part of a selection rich in actives, with near analogues and random picks from the rest. Where a structure was tested more than once in an assay, its records may differ in their call.
# Assay: T. gondii ME49Luc in HeLa cells, luciferase assay, 72 h, no IFN-y (AID 1259421)
# Conditions: stronger effect = lower value, concentration not given here
row,Compound,"activity change, negative = inhibition"
1,CCCCC(=O)O[C@H]1CC[C@H]2[C@@H]3CCc4cc(O)ccc4[C@H]3CC[C@]12C,-58.1% (inactive)
2,C[C@H]1COc2c(C3(N)CC3)c(F)cc3c(=O)c(C(=O)O)cn1c23,14.1% (inactive)
3,O=C1Cc2c([nH]c3ccc(Br)cc23)-c2ccccc2N1,406% (inactive) and -6.73% (inactive)
4,CCc1cnn2c(NCc3ccc[n+]([O-])c3)cc(N3CCCC[C@H]3CCO)nc12,-74.2% (active)
5,CS(=O)(=O)c1ccc(C(=O)Nc2ccc(Cl)c(-c3ccccn3)c2)c(Cl)c1,19.4% (inactive)
6,COC(=O)c1ccccc1NC(=O)c1ccc(F)cc1,31.7% (inactive) and 41.2% (inactive)
7,COc1cc2ncnc(Nc3ccc(Oc4ccccc4)cc3)c2cc1OC,2.86% (inactive)
8,Nc1[nH]c(=O)ncc1F,8.39% (inactive) and -90.4% (active)
9,Cn1ncc(Cl)c1-c1cc(C(=O)N[C@H](CN)Cc2cccc(F)c2)sc1Cl,-49.2% (inactive)
10,O=C(c1ccc(CN2CCOCC2)cc1)N1CCN(C2CC2)CC1,10.6% (inactive)
11,O=[N+]([O-])c1nccn1CC(O)CN1CCCCC1 (configuration not stated),-0.914% (inactive)
12,O=C(O)C(=O)Nc1cccc(-c2nn[nH]n2)c1,5.48% (inactive)
13,COc1ccc2cc1Oc1ccc(cc1)C[C@H]1c3c(cc4c(c3Oc3cc5c(cc3OC)CCN(C)[C@@H]5C2)OCO4)CCN1C,12.1% (inactive) and -4.88% (inactive)
14,OC[C@H]1O[C@@H](n2cnc3c(NC4CCCC4)ncnc32)[C@H](O)[C@@H]1O,13.5% (inactive)
15,CCCC[P+](CCCC)(CCCC)Cc1ccc(NC(=O)[C@H](Cc2ccc3ccccc3c2)NC(=NC2CCCCC2)NC2CCCCC2)cc1,27% (inactive)
16,C#CCC(Cc1cnc2nc(N)nc(N)c2n1)c1ccc(C(=O)N[C@@H](CCC(=O)O)C(=O)O)cc1 (some centres not stated),-66.9% (inactive)
17,CCCCNc1ncc(-c2ccc(CN3CCOCC3)cn2)c(NC2CCC(O)CC2)n1 (configuration not stated),-67.2% (inactive)
18,C[C@H](N)C(=O)N[C@@H](C)P(=O)(O)O,9.38% (inactive)
19,O=c1[nH]c(=O)c2cn[nH]c2[nH]1,-8.15% (inactive)
20,O=C(O)CCc1c[nH]c2ccccc12,16.9% (inactive)
21,CN(C)CC/C=C1/c2ccccc2Sc2ccc(Cl)cc21,-62.1% (inactive) and 35.6% (inactive)

row,Compound,"activity change, negative = inhibition"
1,O=C1C(Cl)=C(NCCN2CCOCC2)C(=O)c2ncccc21,-78.2% (active)
2,CCN(Cc1ccccc1)C(=O)Cn1c(=O)n(C)c2cnc(-c3ccccc3)nc21,9.96% (inactive)
3,COC(=O)C1CC2=CC(=O)CCC2(C)C23OC2CC2(C)C(CCC24CCC(=O)O4)C13 (configuration not stated),3.98% (inactive)
4,CC(C)(C)N1CCC(c2ccccc2)(c2ccccc2)CC1,14.2% (inactive)
5,c1cc(-c2cnn3cc(-c4ccc(OCCN5CCCCC5)cc4)cnc23)ccn1,-69.4% (inactive)
6,CC(C)(C)NC(=O)[C@H]1CCC2C3CC[C@H]4NC(=O)C=C[C@]4(C)C3CC[C@@]21C (some centres not stated),-5.92% (inactive)
7,O=C(CCCN1CCC(O)(c2ccc(Cl)cc2)CC1)c1ccc(F)cc1,7.06% (inactive) and 15.9% (inactive)
8,N[C@@H](CSCCCO)C(=O)O,9.56% (inactive) and 5.2% (inactive)
9,CCOC(=O)Nc1c[n+](N2CCOCC2)no1,8.47% (inactive)
10,CNC(=O)c1ccccc1Nc1cc(Nc2ccc(N3CCOCC3)cc2OC)ncc1C(F)(F)F,-46.5% (inactive)
11,COc1ccc(CCN(C)CCCC(C#N)(c2cc(OC)c(OC)c(OC)c2)C(C)C)cc1OC (configuration not stated),41.7% (inactive)
12,OC(CN1CCNCC1)Cn1c2ccc(Br)cc2c2cc(Br)ccc21 (configuration not stated),-61.8% (inactive)
13,CNC(=O)[C@H]1O[C@@H](n2cnc3c(NCc4cccc(I)c4)nc(Cl)nc32)[C@H](O)[C@@H]1O,-25.8% (inactive)
14,CC(C)(C)CC(=O)OCC(=O)[C@@]1(O)CCC2C3CCC4=CC(=O)C=C[C@]4(C)C3[C@@H](O)C[C@@]21C (some centres not stated),-8.37% (inactive)
15,CCCCCCNC(=O)n1cc(F)c(=O)[nH]c1=O,-97.3% (active)
16,CCCCC[C@H](O)/C=C/[C@@H]1[C@H]2C/C(=C/CCCC(=O)O)O[C@H]2C[C@H]1O,13.9% (inactive)
17,C=C[C@@H]1C[C@]1(NC(=O)[C@@H]1C[C@@H](Oc2ncc(OC)c3ccc(Cl)cc23)CN1C(=O)[C@@H](NC(=O)OC(C)(C)C)C(C)(C)C)C(=O)NS(=O)(=O)C1CC1,-73.7% (active)
18,O=c1[nH]c(=O)n([C@H]2C[C@H](O)[C@@H](CO)O2)cc1Br,12.7% (inactive)
19,CCC(=O)OCC(=O)C1(OC(=O)CC)C(C)CC2C3CCC4=CC(=O)C=CC4(C)C3(Cl)C(O)CC21C (configuration not stated),-2.98% (inactive)
20,COC(=O)NC(C)CNc1nccc(-c2cn(C(C)C)nc2-c2cc(Cl)cc(NS(C)(=O)=O)c2F)n1 (configuration not stated),-71.5% (active)
21,COc1ccc(CCCn2ncc3c2nc(N)n2nc(-c4ccco4)nc32)cc1,-11.7% (inactive)

row,Compound,"activity change, negative = inhibition"
1,CC[C@@H]1C(=O)N(C)c2cnc(Nc3ccc(C(=O)NC4CCN(C)CC4)cc3OC)nc2N1C1CCCC1,-62.8% (inactive)
2,O=C(CCCCCCC(=O)Nc1cccnc1)NO,-92.1% (active)
3,CC(=O)N[C@@H](Cc1ccccc1)C(=O)O,16.5% (inactive)
4,COc1c/c(=C2\C=c3ccccc3=N2)[nH]/c1=C\c1[nH]c(C)cc1C,-83.5% (active)
5,COc1ccc2c(c1)OCC(Cc1ccc(OC)c(OC)c1)C2=O (configuration not stated),-1.15% (inactive)
6,CCC1(O)CC2CN(CCc3c([nH]c4ccccc34)C(C(=O)OC)(c3cc4c(cc3OC)N(C)C3C(O)(C(=O)OC)C(C(=O)OC)C5(CC)C=CCN6CCC43C65)C2)C1 (configuration not stated),-82.9% (active)
7,CC1(O)CC(c2nc(-c3ccc4ccc(-c5ccccc5)nc4c3)c3c(N)nccn23)C1 (configuration not stated),-27.9% (inactive)
8,CC(C)(C)Cn1c(N)nc2ccc(-c3[nH]c(C(C)(C)C)nc3-c3ccc(F)cc3)nc21,-83.7% (active)
9,CC(=O)N[C@@H](C=O)[C@@H](O)[C@H](O)[C@H](O)CO,11.9% (inactive)
10,C=CCn1c(=O)n([C@@H]2O[C@H](CO)[C@@H](O)[C@H]2O)c2nc(N)[nH]c(=O)c21,-1.47% (inactive)
11,C#Cc1cccc(Nc2ncnc3cc(OCCOC)c(OCCO)cc23)c1,-30.3% (inactive)
12,CC(C)N=C(N)/N=C(\N)Nc1ccc(Cl)cc1,13.8% (inactive) and 11.1% (inactive)
13,NCCCCN=C(N)N,12.5% (inactive)
14,Cc1nc2c(-c3cnc(N)nc3)nc(N3CCOCC3)nc2n1C(C)C,-14% (inactive)
15,O=C(OOC(=O)c1ccccc1)c1ccccc1,3.51% (inactive)
16,CCC(=O)O[C@@]1(C(=O)CCl)[C@@H](C)C[C@H]2[C@@H]3C[C@H](F)C4=CC(=O)C=C[C@]4(C)[C@]3(F)[C@H](O)C[C@@]21C,6.07% (inactive)
17,Nc1cc(-c2ccncc2)c[nH]c1=O,3.96% (inactive) and 3.4% (inactive)
18,C=CCNC(=O)c1cc([N+](=O)[O-])cc2c(=O)[nH]c(Nc3ccc(Cl)c(Cl)c3)nc12,3.13% (inactive) and -6.94% (inactive)
19,CC1=C(C(=O)O)N2C(=O)[C@@H](NC(=O)C(N)c3ccc(O)cc3)[C@H]2SC1 (some centres not stated),4.06% (inactive)
20,CCc1c2c(nc3ccc(OC(=O)N4CCC(N5CCCCC5)CC4)cc13)-c1cc3c(c(=O)n1C2)COC(=O)[C@]3(O)CC,8.52% (inactive)
21,CC(C)(CO)C(O)C(=O)NCCC(=O)NCCSSCCNC(=O)CCNC(=O)C(O)C(C)(C)CO (configuration not stated),0.59% (inactive)

row,Compound,"activity change, negative = inhibition"
1,CCCSc1ccc2nc(NC(=O)OC)[nH]c2c1,-54.3% (inactive) and -5.56% (inactive)
2,CC(C)=CCOc1cc2oc(=O)ccc2cc1O,-2.69% (inactive)
3,CCC[C@@H]1C[C@@H](C(=O)N[C@H]([C@H]2O[C@H](SC)[C@H](O)[C@@H](O)[C@H]2O)[C@H](C)O)N(C)C1,-17.1% (inactive)
4,CCNC(=O)Nc1ccc(-c2nc3c(c(N4CCOC[C@@H]4C)n2)CCN(C2COC2)C3)cc1,-37.1% (inactive)
5,CS(=O)(=O)c1ccc(-c2cc(Br)sc2-c2ccc(F)cc2)cc1,22.9% (inactive) and 24.6% (inactive)
6,Nc1nc2c(cnn2CCc2ccccc2)c2nc(-c3ccco3)nn12,16.9% (inactive) and 59.6% (inactive)
7,CC12C=CCC1C1CCC3CC(=O)CCC3(C)C1CC2 (configuration not stated),14.3% (inactive)
8,N[C@H](C(=O)O)[C@@H]1CC(Cl)=NO1,-72.2% (active)
9,CCOc1ccccc1O[C@H](c1ccccc1)[C@H]1CNCCO1 (racemic),8.34% (inactive)
10,COc1cccc2c1C(=O)c1c(O)c3c(c(O)c1C2=O)C[C@@](O)(C(=O)CO)C[C@@H]3OC1C[C@H](N)[C@H](O)[C@H](C)O1 (some centres not stated),-87.6% (active)
11,CC(C)[C@](O)(c1ccc2cc(OC(F)F)c(OC(F)F)cc2c1)c1cn[nH]n1,29.6% (inactive)
12,CC(=O)Oc1cc2c(c(C)c1OC(C)=O)CC=C1[C@@]2(C)CC[C@@]2(C)C3C[C@](C)(C(=O)O)CC[C@]3(C)CC[C@]12C (some centres not stated),-93.4% (active)
13,C=CC(=O)Nc1cc2c(Nc3ccc(F)c(Cl)c3)ncnc2cc1C#CC(C)(C)N1CCN(C)CC1,-57.7% (inactive)
14,CCS(=O)(=O)N1CCN(c2ccc(Nc3ncc(C(N)=O)c(NC4CC4)n3)cc2)CC1,-79.3% (active)
15,N=C(N)c1ccc2cc(OC(=O)c3ccc(N=C(N)N)cc3)ccc2c1,4.69% (inactive)
16,Cn1cnc([N+](=O)[O-])c1Sc1ncnc2nc[nH]c12,-68.2% (inactive) and -74.1% (active)
17,CNC(=O)[C@@H](NC(=O)[C@H](CC(C)C)[C@H](O)C(=O)NO)C(C)(C)C,11.5% (inactive)
18,CC(=O)Nc1cccc(-n2c(=O)n(C3CC3)c(=O)c3c(Nc4ccc(I)cc4F)n(C)c(=O)c(C)c32)c1,19.3% (inactive)
19,CO[C@H]1C(=O)[C@@]2(C)[C@H]([C@@H](OC(=O)c3ccccc3)[C@@]3(O)C[C@H](OC(=O)[C@H](O)[C@@H](NC(=O)OC(C)(C)C)c4ccccc4)C(C)=C1C3(C)C)[C@]1(OC(C)=O)CO[C@@H]1C[C@H]2OC,-82.6% (active)
